# FMDV inh – blocks foot and mouth disease virus | AID 1159524 | Potency, µM (series often up to 57.9 µM), usual class: inhibitors | 410,000 compounds, 1.2% hits | FMDV antiviral cell-based qHTS; calls by dose curve; tested in HEK293T cells; also: read-out not given here; nearly all actives have a fitted effect of over 45% in size
# MARV entry inh – blocks Marburg virus binding to or entry into cells; Marburg virus pseudotyped entry inhibition, cell reporter; Potency, µM (series often up to 37.8 µM), actives largely listed as inhibitors; 300,000 compounds, 1.8% hits; calls by dose curve; tested in HEK293 cells
# Sm TGR block – blocks Schistosoma mansoni thioredoxin glutathione reductase. Q962Y6. purified TGR, DTNB reduction, TNB absorbance 405 nm. Potency, µM (doses to about 114 µM), most hits filed as inhibitors. 360,000 compounds, 3% hits. AID 485364; also: nearly all actives have a fitted effect of over 60% in size
#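 Kinetic colorimetric format: TGR-catalysed, NADPH-driven DTNB reduction monitored via TNB absorbance. Enzyme dispensed at 20 nM; compound exposure 15 min at room temperature before reaction start.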
# RE007 growth inh – less growth of the S. pombe RE007 Vpr strain | 360,000 compounds, 0.21% hits | AID 651644 | S. pombe RE007 Vpr strain, BacTiter-Glo ATP luminescence, 24 h | Potency, µM (doses to about 92.2 µM), usual class: inhibitors; active = well fitted falling curve with a large enough effect; inconclusive = small, poorly fitted or top-dose-only effect; inactive = no such curve, though single readings can be large or run the other way; also: nearly all actives have a fitted effect of over 50% in size
#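 Fission yeast RE007 carrying one integrated HIV-1 vpr copy, seeded at OD 0.01 in PMG+AL medium with 23 nL pinned compound. Grown 24 h at 30 degrees; viability read by BacTiter-Glo luminescence after 5 min.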
# HCV inh – blocks hepatitis C virus. Huh7.5.1 HCVcc-Cre infection, luciferase reporter, 44 h. Potency, µM (titrated, usually from 41.8 µM), hits mostly inhibitors. 340,000 compounds, 3.4% hits
#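 A cell-based infection assay in which seeded cells (1,000 per well) receive test compound after 4 h, are inoculated with HCVcc-Cre at approximately 0.5 moi, and are incubated 44 h before luminescence detection.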
# LASV entry inh – inhibitors of Lassa virus binding or cell entry. Lassa virus pseudotype entry inhibition, cell reporter. Potency, µM (titrated, usually from 37.9 µM), hits mostly inhibitors. 300,000 compounds, 1.2% hits; calls by dose curve; tested in HEK293 cells; also: nearly all actives have a fitted effect of over 50% in size
# Hits are given with their value; i = inactive; ? = inconclusive; nt = no result given. This is a sample that favours compounds with a hit; in the whole collection about 7.2% have one here. Unless noted, calls follow the shape of the dose curve; as a rule, active = well fitted curve in the direction sought with a large enough effect; inconclusive = small, poorly fitted or top-dose-only effect, or another doubt; inactive = no such curve, though single readings can be large; an effect the other way counts as inactive or inconclusive.
SMILES,FMDV inh,MARV entry inh,Sm TGR block,RE007 growth inh,HCV inh,LASV entry inh
O=C(CSc1nc(Nc2ccccc2)nc(N2CCOCC2)n1)Nc1ccccc1Cl,nt,?,i,i,?,4.61µM
Cc1cc(Nc2ccc(Cl)cc2)n2cnnc2n1,i,i,i,nt,nt,?
CC(=NNC(=S)N1CCCCC1)c1cccc(C)n1,i,?,nt,i,i,?
O=C(c1cn(-c2ccccc2)nc1-c1ccccc1)N1CCN(c2ccccn2)CC1,i,?,i,i,10µM,?
CSc1ccccc1NC(=O)c1cc(-c2cccnc2)nc2ccc(Br)cc12,i,?,i,i,11µM,?
Cn1c(SCC(=O)N2CCCC2)nc2cccnc21,i,i,40µM,i,i,i
CCCCN(CC)c1nc(-c2ccccc2F)nc2ccccc12,i,nt,i,nt,nt,i
OCCc1ccc(-c2ccc(Cl)cc2)o1,i,i,44.7µM,?,i,i
CC(C)CCn1c(=O)c2sccc2n2c(CCCC(=O)NCc3ccc(F)cc3)nnc12,i,nt,i,nt,nt,i
C[C@H]1COC(=O)[C@H](Cc2ccccc2)NC(=O)[C@@H](C)COC(=O)[C@H](Cc2ccccc2)NC1=O,nt,i,nt,nt,nt,nt
Oc1c(Br)cc(Br)cc1CNc1cccc2cccnc12,i,nt,1.8µM,?,i,nt
COc1ccc(Cn2c(C)nc([N+](=O)[O-])c2SCC(=O)O)cc1[N+](=O)[O-],i,i,35µM,i,i,i
Cc1c(OCc2ccccc2)c(=O)ccn1Cc1ccc(F)cc1,?,?,i,i,1.8µM,i
O=C(CN(Cc1ccccc1F)C(=O)c1csnn1)NCc1ccc2c(c1)OCO2,i,i,i,i,i,2.8µM
COc1ccc(-c2nc(C#N)c(N3CCc4ccccc4C3)o2)cc1OC,i,?,i,i,11µM,?
c1cncc(-c2nc(NCc3ccc4c(c3)OCO4)c3ccccc3n2)c1,?,nt,i,i,11.2µM,nt
O=C1C=C2C(=CCOC2O)O1 (configuration not stated),14.1µM,nt,nt,nt,nt,nt
CCN(CC)c1nc(-c2ccccc2)nc2ccccc12,?,?,i,i,11µM,i
CCCCCCN1CCN(C2CN(CCCC)S(=O)(=O)C2)CC1 (configuration not stated),i,nt,nt,i,nt,i
CSc1ccc(CNCCCSc2ncccn2)cc1,i,?,i,i,i,?
CCC(C)[C@@H](NC(=O)OC(C)(C)C)c1nnc(S(=O)(=O)Cc2cccc(C)c2)o1 (some centres not stated),32µM,?,2µM,i,?,?
COc1ccc(C)cc1NC(=O)CSc1ccc(-c2sc(C)nc2C)nn1,i,i,i,i,10µM,?
COc1ccc(CCNC(=O)C(=O)NCC(c2ccco2)S(=O)(=O)c2ccccc2)cc1 (configuration not stated),i,nt,i,nt,nt,i
CCc1cccc(NC(=O)c2cc3c(=O)oc4ccc(C)cc4c3s2)c1,i,i,i,nt,nt,i
COc1ccc(-c2nnc(SCC(=O)N3CCC(C)CC3)o2)cc1,i,i,i,nt,nt,i
SMILES,FMDV inh,MARV entry inh,Sm TGR block,RE007 growth inh,HCV inh,LASV entry inh
CCOC(=O)[C@H]1[C@H]2COc3ccc(C)cc3[C@@H]2N2C(=O)c3cc(C)ccc3NC(=O)[C@@]12C,i,nt,nt,i,i,nt
COc1ccccc1N1CCN(C(=O)C2CCN(S(=O)(=O)Cc3ccccc3)CC2)CC1,?,i,i,nt,nt,i
O=C(OCc1cc2ccccc2[nH]c1=O)c1ccco1,nt,i,i,i,i,i
CCOC(=O)c1cnc(SCC(=O)Nc2ccc(NC(C)=O)c(OC)c2)nc1N,i,?,i,i,i,i
NNC(=O)/C=C/c1ccc(Cl)cc1Cl,i,i,i,i,i,i
COc1cccc(CCNC(=O)c2cnc3sc(N4CCCC4)nn3c2=O)c1,?,i,i,nt,nt,nt
NC(=O)c1ccc(N=Cc2ccc([N+](=O)[O-])s2)cc1,?,?,14µM,40µM,?,?
CCOc1ccc(CNC(=O)C2CCN(C(=O)N3CC(CC)Oc4ccc(C)cc43)CC2)cc1OC (configuration not stated),?,nt,i,nt,nt,?
COCCNC(=O)c1nn2c(C(F)(F)F)cc(-c3ccccc3)nc2c1Br,i,nt,nt,i,nt,nt
Cc1ccc(F)cc1NC(=O)N1CCN(c2ccnc3cc(Cl)ccc23)CC1,?,nt,i,i,3.55µM,nt

# From PubChem
